Results published in PubChem BioAssay AID1345082 (National Center for Advancing Translational Sciences (NCATS), 2018).
The whole screen tested about 94,000 compounds, of which about 4,000 (4.3%) were called active. Not shown: some 29% with an inconclusive outcome. This is one part of a sample in which actives are shown more often than they occur. Calls come from the whole dose curve; as a rule, active = well fitted inhibition curve with a large enough effect; inconclusive = small, poorly fitted or top-dose-only effect; inactive = no such curve, though single readings can be large or run the other way.

Assay: Cytotoxic Profiling in NIH 3T3 Cell Line of Diverse Libraries Using Quantitative High-Throughput Screening; note: nearly all actives have a fitted effect of over 55% in size
Settings: NIH 3T3 viability, CellTiter-Glo ATP luminescence, 48-72 h; series mostly up to 96.7 µM; activity change, negative = cytotoxicity: at the top concentration
Procedure, shortened: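 First NIH 3T3 cells are plated at 400 cells/well; next compound is pinned in; then plates incubate 48 or 72 hr at 37 °C; finally CellTiter-Glo is added and luminescence read after 10 min.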
% is set by controls: 0 for no effect and ±100 for the full control effect; potency is the fitted concentration of half-maximal effect.

Compound	activity change, negative = cytotoxicity	Potency	outcome
CC(CO)Nc1ncnc2c1CN(C1CCCNCC1)C(=O)CN2C (stereo not drawn)	-0.856% (inactive)		
COc1ccc(-c2cccc(C(=O)N3CCC(NC(=O)c4ccc(C(F)(F)F)cc4)CC3)c2)nn1			inactive
CC(=O)NC1(C)CCN(Cc2cnc(-c3ccc4c(ccn4C)c3)s2)CC1	-27.4% [at 138 µM] (inactive)		
Cn1ncc2c(C(=O)NCC(F)(F)F)cc(-c3ccc(C(F)(F)F)cc3)nc21	-7.73% (inactive)		
O=C(c1ccc(Cl)cc1)N1CCCN(CCn2nc3n(c2=O)CCCC3)CC1	-29.3% (inactive)		
O=C1NCc2ccccc2CC12CCN(CC1CCCCC1)C2 (stereo not drawn)	-13.4% (inactive)		
Cc1ncc2c(c1CNC(=O)c1ccccc1F)CCN(C(=O)Cc1cccc(F)c1)C2	-9.27% (inactive)		
CC(C)(C)CC(=O)Nc1ccc2c(N3CCOCC3)ncnc2c1	-17.4% (inactive)		
Cc1nc(CCNc2nccc(-c3cccnc3)n2)nc2c1CCCC2	2.97% (inactive)		
Cc1noc(C)c1S(=O)(=O)NCC1Cn2cccc2C(=O)N1C (stereo not drawn)	-8.04% (inactive)		
CCOc1ccccc1C1NC(=O)N(CC(=O)Nc2ccc(C)c(C)c2)C2=C1C(=O)OC2 (stereo not drawn)	-18.4% (inactive)		
CC(C)CNc1ncnc2c1CN(C1CCC1)C(=O)CN2C	-28.4% (inactive)		
Cc1ccc(C(=O)N2CCC(c3n[nH]c(=O)n3Cc3ccc(F)cc3)CC2)cc1	-16.8% (inactive)		
O=C(NCCc1noc(-c2ccccc2)n1)C1CC1	0.495% (inactive)		
Cn1cc(CN2CC[C@H](c3nnc(-c4cccnc4)o3)C2)c2ccccc21			inactive
CCN1c2cc(C(=O)Nc3ccc(F)c(Cl)c3)ccc2C(=O)N2CCCCC21 (stereo not drawn)		25.1 µM (active)	
CC1=C[C@@H](CN2CCC(O)CC2)[C@H](C(C)C)C[C@H]1Cc1nnc(-c2ccccc2F)o1		112 µM (active)	
COc1ccc(CN2C(=O)CO[C@H]3CN(C(=O)C4CC4)C[C@H]32)cc1			inactive [at 174 µM]
O=C(NCc1cccc(C(F)(F)F)c1)c1nn(CCOc2ccccc2)c2c1CNCC2		15.8 µM (active)	
COCc1cc(C[C@@H]2CC[C@H](O)[C@@H](CN(CC3CCCCC3)CC3CCCCC3)O2)no1	-16% (inactive)		
CN1CCN([C@H]2CCN(C(=O)Cc3cccc(O)c3)C[C@H]2CCCO)CC1	2.88% (inactive)		
N[C@@H]1CC[C@H](C(=O)N2CCN(CCCOc3ccc(F)cc3)CC2)C1	-28% (inactive)		
CC(=O)N1CCC[C@@H]1C(=O)N1CCC(N2CCOC2=O)CC1	-12.4% [at 138 µM] (inactive)		
CC(C)c1nc(CCn2cc(-c3cncnc3)nn2)cs1	-10.5% (inactive)		

Compound	activity change, negative = cytotoxicity	Potency	outcome
COc1cccc(-c2cc(C(=O)Nc3cccc(F)c3)c3cnn(C)c3n2)c1	-21.1% (inactive)		
O=C(c1ccccc1F)N1CCCC2(C1)C(=NC1CCCCC1)NC(=O)N2c1cc(F)cc(F)c1 (stereo not drawn)	4.34% (inactive)		
Cc1cc(C)cc(C(=O)NC2CCN(c3cnn(C)c(=O)c3)CC2)c1		39.8 µM (active)	
CCOc1ccc(C(=O)N2C[C@@H](CO)[C@H](c3ccncc3)C2)cc1	-12.1% (inactive)		
COCCOc1ccc(-c2noc([C@@H]3CCCN3Cc3cccnc3)n2)cn1	-21.8% [at 138 µM] (inactive)		
Cc1ncnc(N2CCC(Oc3ccc4ccccc4c3)(C(=O)O)CC2)c1C	-17.2% (inactive)		
COc1ccc(C2Cn3nnc(-c4noc(-c5sccc5C)n4)c3CO2)cc1 (stereo not drawn)	0.859% (inactive)		
Cc1noc(C)c1-c1nccc2c(=O)cc(N3CCOCC3)oc12		100 µM (active)	
Cc1nn2c(c1-c1ccccc1-c1ccccc1)N(CC1CC1)CCC2		3.16 µM (active)	
CCOc1ccccc1CN1CCc2nc(N3CCN(C)CC3)[nH]c(=O)c2CC1	-20.9% (inactive)		
O=C1CCN(C(=O)Cc2c[nH]c3ccccc23)CCCCCCN1	-13% (inactive)		
O=C(Nc1cccc(F)c1)c1cc2n(n1)CC(c1ccc(Cl)cc1)OC2 (stereo not drawn)	-29.5% (inactive)		
CC(C)OCCCNC(=O)C1Cn2cccc2C(=O)N1C (stereo not drawn)	-7.69% (inactive)		
Cc1cccc(C(=O)N2CCC(Oc3ccc(-c4noc(C(C)C)n4)cc3)C2)c1 (stereo not drawn)	-31.8% (inactive)		
O=C(c1ccc2cc[nH]c2c1)N1CCCN(c2cc(-c3ccc(Cl)cc3)[nH]n2)CC1		39.8 µM (active)	
O=C(NCCc1ccccn1)c1ccc2c(c1)OCCN(c1ccccc1)C2	-16.9% [at 138 µM] (inactive)		
Cn1cc(CN2CCOC[C@H]2c2ncc(-c3cccc(F)c3)[nH]2)c2ccccc21		39.8 µM (active)	
O=C(Nc1ccc(Oc2ccccc2)cc1)O[C@@H]1CO[C@H]2[C@@H]1OC[C@@H]2NCC1CC1	-28.6% [at 174 µM] (inactive)		
Cc1ccc(C2Cn3nnc(C(=O)N4CCC(C(=O)NCc5cccnc5)CC4)c3CO2)cc1 (stereo not drawn)	-2.07% (inactive)		
CN1C[C@@H]2CC[C@H](C1)N(Cc1cccc(OCCN3CCOCC3)c1)C2	3.93% (inactive)		
CC(C)c1ccc(CN2CCc3nc(N(C)C)[nH]c(=O)c3CC2)cc1	-28.1% (inactive)		
CN(CCO)CC1(O)CCCN(Cc2ccccc2F)C1=O (stereo not drawn)	-10.2% (inactive)		
CN(C)C(=O)N1CCCC1C(=O)N1CCC(c2nc3ccncc3[nH]2)C1 (stereo not drawn)	-7.11% [at 138 µM] (inactive)		
O=C(NCCOc1ccccc1)c1nc2c(o1)CCN(CC1CCCCC1)CC2		79.4 µM (active)	
